# Measurements published in PubChem BioAssay (NCI).
# The panel holds about 83,000 compounds, 20% with a hit somewhere; the sample as a whole holds those more often.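 In brief: 96-well plates, 48 h treatment, single concentration, percent growth endpoint.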 Values without a mark were called inactive. The source made the active and inactive calls. How the source made its calls: active means growth percent below 10; inactive means the rest.
# Columns and labels:
# Test in all cases: NCI-60 one-dose screen, 48 h (100 = growth as untreated, 0 = no growth, -100 = all killed)
# Details in all cases: 10 µM unless noted
# SR leukemia = system: SR leukemia
# RPMI-8226 leukemia = system: RPMI-8226 leukemia
# OVCAR-8 ovarian = system: OVCAR-8 ovarian
# OVCAR-5 ovarian = system: OVCAR-5 ovarian
# OVCAR-4 ovarian = system: OVCAR-4 ovarian
# SK-OV-3 ovarian = system: SK-OV-3 ovarian
# IGROV1 ovarian = system: IGROV1 ovarian
# OVCAR-3 ovarian = system: OVCAR-3 ovarian
# HS 578T breast = system: HS 578T breast
# NCI/ADR-RES ovarian = system: NCI/ADR-RES ovarian
Compound,growth (SR leukemia),growth (RPMI-8226 leukemia),growth (OVCAR-8 ovarian),growth (OVCAR-5 ovarian),growth (OVCAR-4 ovarian),growth (SK-OV-3 ovarian),growth (IGROV1 ovarian),growth (OVCAR-3 ovarian),growth (HS 578T breast),growth (NCI/ADR-RES ovarian)
CN(C)c1ccc(N=Nc2ccc(Br)cn2)c(O)c1,3.15% (active),11.9%,15.5%,59.6%,1.05% (active),25.9%,16%,14.8%,64%,12.8%
O=C(/C=C/C=C/c1ccc2c(c1)OCO2)N/N=C\c1ccc(O)cc1O,21.3%,47.7%,22.8%,42.5%,9.43% (active),27%,28.9%,9.27% (active),70.2%,5.15% (active)
Cc1ccc(C2=NN3C(C2)c2cc(Br)ccc2OC32CCN(Cc3ccccc3)CC2)o1 (stereo not given),90.2%,80.8%,98.8%,109%,94.3%,93.7%,82.1%,96.6%,92%,94%
CCCCC[C@H]1C/C=C2/C(=O)C=C[C@@H]2C/C=C\CCCC(=O)O1,-3.55% (active),-13.4% (active),5.97% (active),-9.16% (active),14.1%,-11.6% (active),-42.8% (active),-58.8% (active),23.3%,10.3%
C=C1C(=O)O[C@H]2[C@H]1CC/C(C=Nc1ccc(C(F)(F)F)cc1N)=C\CC[C@@]1(C)O[C@@H]21,-2.49% (active),-17% (active),3.29% (active),31.5%,23.3%,65.4%,27.7%,-11.1% (active),7.74% (active),23.4%
CCCCn1c(-c2ccc(C(=O)O/N=C(\N)c3ccc4c(c3)OCO4)cc2)nc(-c2ccccc2)c1-c1ccccc1,-29.2% (active),29.6%,44.5%,54.1%,40.1%,89.5%,-68.5% (active),38.5%,41.1%,18.6%
Clc1ccc2c(NCCCCNc3nc(N4CCOCC4)nc4ccccc34)ccnc2c1,-18.9% (active),-32.2% (active),9.88% (active),64.8%,-13.1% (active),64.5%,44.9%,-71.2% (active),91.8%,55.6%
COc1ccc2c(c1)CC/C(=C\c1cncc(Br)c1)C2=O,33.5%,8.06% (active),90%,86.8%,86.5%,99.7%,94.8%,95.9%,116%,83.1%
CCCOc1cc2ccccc2cc1C(=O)Nc1nc(N)c2c(ccc3nccc32)[nH]1,-16.2% (active),-40.5% (active),-49% (active),-67.7% (active),-50.9% (active),-77.2% (active),-47% (active),-60.5% (active),-56.1% (active),-8.57% (active)
CCCn1c(=O)[nH]c(N)c([C@H]2c3ccccc3Oc3[nH]c(=O)n(CCC)c(=O)c32)c1=O,4.41% (active),81.7%,78.9%,99.4%,64.6%,104%,89%,13.8%,92.8%,94.8%
Cc1cc2nc(NC(=O)CN3CCN(CCN4C(=O)c5cccc6cccc(c56)C4=O)CC3)sc2cc1C,35.3%,57.8%,79.7%,93.6%,84.3%,102%,77.6%,101%,92%,79%
COc1ccc(-c2nnc(SCC(=O)c3ccc(Cl)cc3)o2)cc1,105%,101%,99%,93.3%,98%,104%,105%,103%,109%,95.6%
O=C(COc1ccc(-c2nc3cc(Cl)c(Cl)cc3[nH]2)cc1)N=Nc1c(O)[nH]c2ccccc12,9.9% (active),8.82% (active),-24.2% (active),53.6%,-55.1% (active),4.99% (active),33.2%,-54.9% (active),-36.3% (active),85.1%
CC/C=C\C[C@H]1C/C=C2/C(=O)C=C[C@H]2C/C=C\CCCC(=O)O1,4.6% (active),-10% (active),0.796% (active),87.8%,29.5%,37.3%,12.4%,6.53% (active),54.2%,22.4%
